# Screening results deposited in PubChem BioAssay by National Center for Advancing Translational Sciences (NCATS).
# The list is not random: actives were taken first. Their share in the collection is about 7.3%.
# SMN2 splice up: enhancers of SMN2 splice variant expression. HEK293 SMN2-luciferase splicing reporter, luminescence, 30-36 h. Potency, µM (doses to about 46.1 µM), most hits filed as activators. actives 2.8% (n = 210,000); note: nearly all actives have a fitted effect of over 55% in size
#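 qHTS luciferase splicing reporter: luminescence rises when SMN2 exon 7 is included in transfected HEK293 cells. Compound exposure lasted 30-36 h at 37C, with 4.5 mM final sodium butyrate as control, followed by a ONE-Glo read.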
# NPC1 promoter act: activates the NPC1 promoter; Huh7 NPC1 promoter luciferase reporter, 24 h; Potency, µM (top dose mostly 9.22 µM), most hits filed as activators; actives 2.4% (n = 320,000); AID 485313; note: nearly all actives have a fitted effect of over 60% in size
#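 NPC1 promoter–luciferase Huh7 cells; 24 h compound; luminescence.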
# FLuc modulator: firefly luciferase modulation, counter-screen for miR-21 project; actives 6.9% (n = 360,000); purified FLuc, Km substrates, luminescence inhibition; P08659; Potency, µM (titrated, usually from 57.5 µM), hits mostly inhibitors; note: nearly all actives have a fitted effect of over 55% in size
# Target sequence (P08659 whole entry, looked up): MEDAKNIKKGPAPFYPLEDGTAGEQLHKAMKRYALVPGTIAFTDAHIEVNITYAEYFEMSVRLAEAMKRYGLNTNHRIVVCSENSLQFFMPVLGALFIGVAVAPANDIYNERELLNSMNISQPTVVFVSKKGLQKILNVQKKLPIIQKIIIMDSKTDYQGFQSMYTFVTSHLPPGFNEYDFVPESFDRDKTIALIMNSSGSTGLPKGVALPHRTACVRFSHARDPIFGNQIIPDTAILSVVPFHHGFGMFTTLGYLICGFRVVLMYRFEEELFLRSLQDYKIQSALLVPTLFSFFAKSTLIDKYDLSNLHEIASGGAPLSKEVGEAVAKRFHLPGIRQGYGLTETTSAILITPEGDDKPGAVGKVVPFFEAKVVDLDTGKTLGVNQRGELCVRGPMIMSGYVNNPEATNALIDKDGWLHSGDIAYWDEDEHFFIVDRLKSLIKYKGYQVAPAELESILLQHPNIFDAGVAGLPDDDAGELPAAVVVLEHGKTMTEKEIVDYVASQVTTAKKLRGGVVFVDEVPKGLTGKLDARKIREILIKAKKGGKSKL
#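 Purified P. pyralis luciferase, 10 nM final, with Km-level 10 uM D-luciferin and 10 uM ATP in 50 mM Tris acetate pH 7.5, 10 mM Mg acetate, 0.01% Tween-20, 0.05% BSA; 6-point qHTS titration about 60 µM downward; luminescence read.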
# Luc counter: blocks Kinase-Glo luciferase, a counter-screen artifact. Potency, µM (titrated, usually from 38.3 µM), most hits filed as inhibitors. actives 0.28% (n = 200,000). Kinase-Glo luciferase, ATP luminescence, 8 min; note: nearly all actives have a fitted effect of over 60% in size
#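 Compounds were added to a substrate mix at pH 7.2 (50 mM imidazole, 10 uM ATP, within the enzyme's linear range), followed by Kinase-Glo detection reagent; luminescence was measured after 8 minutes at ambient temperature.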
# Rab9 prom act: Rab9 promoter activation; AID 485297; actives 2.8% (n = 320,000); Potency, µM (highest dose often 9.22 µM), actives largely listed as activators; Huh7 Rab9 promoter-luciferase reporter, luminescence, 24 h; note: nearly all actives have a fitted effect of over 60% in size
#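 Measured in stably transfected Huh7 cells bearing a Rab9 promoter–luciferase construct: 24 h compound treatment at 37 °C, followed by luminescence detection.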
# Hits are given with their value; . = inactive; ? = inconclusive; / = not tested or not shown; [ ] = dose if it differs, or a comment. Calls come from the whole dose curve; as a rule, active = well fitted curve in the direction sought with a large enough effect; inconclusive = small, poorly fitted or top-dose-only effect, or another doubt; inactive = no such curve, though single readings can be large; an effect the other way counts as inactive or inconclusive.
SMILES,SMN2 splice up,NPC1 promoter act,FLuc modulator,Luc counter,Rab9 prom act
Cc1nc2c(C(=O)N3CCCCC3)cnn2c(C)c1Cc1ccccc1F,?,1.6µM,?,.,1.6µM
CCOC(=O)CC(CC(C)=O)C(=O)OCC (centres undefined),.,/,/,.,/
CC(=O)c1ccc(NC(=O)C2CCCN(S(=O)(=O)c3cn(C)cn3)C2)cc1 (centres undefined),/,/,.,/,/
N/C(=N\OC(=O)CCCc1ccccc1)c1ccccc1Cl,/,.,6.7µM,/,.
Clc1ccc(/C=N\Nc2ccccc2)cc1,/,.,17µM,/,.
O=Cc1ccc(CO)o1,.,/,/,/,/
COc1cc(/C=C2\SC(N3CCC(C)CC3)=NC2=O)ccc1O,/,.,11µM,/,.
CN(C)C(=O)c1ccc(-c2nc(Nc3ccncc3)c3ccccc3n2)cc1,?,/,/,.,/
COC(=O)c1[nH]c2cc(OC)c(OC)cc2c1NC(=O)c1cccc(OC)c1,.,.,5.36µM,.,.
O=C(NCc1cccs1)c1nn(-c2ccccc2)nc1CO,.,/,.,/,/
COc1ccc(-c2noc(CCC(=O)Nc3cc(Cl)c(OC)cc3OC)n2)cc1,.,.,8.5µM,.,.
Cc1ccc(NC(=O)CCn2c(=S)oc3ccccc32)cc1,.,.,.,.,.
CC(=O)c1sc(N/N=C\c2ccc(Br)cc2)nc1C,?,?,5.4µM,.,?
CN(C)S(=O)(=O)N(CC(=O)NCCSCc1cccc(Cl)c1)c1ccccc1,.,/,.,/,/
COc1cc(NC(=O)CCc2c(C)nn(-c3ccc(N4CCCCC4)nn3)c2C)cc(OC)c1OC,/,/,19µM,/,/
CCC(Sc1nc2ccncc2[nH]1)C(=O)Nc1ccc(F)cc1 (centres undefined),.,/,.,/,/
COc1ccc(-c2cc(C(=O)OCC(=O)N3CCCC3)c3ccccc3n2)cc1,.,.,6µM,.,.
CCOc1ccc(C2=NC(c3ccncc3)=Nc3ccc(C)cc3N2)cc1OCC,.,/,.,/,/
c1ccc2[nH]c(CN3CCCCCC3)nc2c1,.,.,.,.,.
Fc1ccc(OCc2cc(-c3ccccc3)no2)cc1,/,2.8µM,5.4µM,/,3.2µM
Cc1nn(CC(=O)Nc2ccc3c(c2)nc2n3CCN(C3CCCCC3)C2)c(=O)c2ccccc12,/,.,21µM,.,.
c1ccc2sc(-c3ccc4c(c3)OCO4)nc2c1,7.1µM,0.56µM,0.54µM,13µM,0.32µM
O=C1C(=O)c2ccccc2C(O)=C1Cc1ccccc1,.[9.22 µM],/,/,.[7.66 µM],/
Cc1ccc(CNC(=O)Cn2ncc3c([nH]c4ccc(C)cc43)c2=O)cc1,/,/,.,/,/
O=C(NC(=S)Nc1ccc(CN2CCOCC2)cc1)c1cc2ccccc2o1,.,.,.,.,.
SMILES,SMN2 splice up,NPC1 promoter act,FLuc modulator,Luc counter,Rab9 prom act
N#Cc1c(N2CCCC2)nc(N)c2c(N)nc(N3CCCC3)cc12,11.2µM,.,?,.,?
O=C(Nc1ccc2c(c1)OCO2)c1cnccn1,11µM,3.5µM,?,.,2.5µM
COc1ccc(C(=O)Nc2ccc(C3(C#N)CCCC3)cc2)cc1,.,.,4.8µM,.,.
O=C(Cc1cccs1)Nc1nc(-c2ccccc2)cs1,.,.,15µM,.,.
COc1ccccc1CCNC(=O)c1cc2c(=O)n3cccc(C)c3nc2n1C,/,/,.,/,/
COc1ccc(C(=O)COC(=O)CCc2ccccc2)cc1,/,.,26.9µM,/,.
CC[C@@H](C)CN1C(=O)N[C@@H](c2ccccc2)C(C(=O)OC)=C1C,.[9.22 µM],/,/,.[7.66 µM],/
COc1ccc(-c2csc3nc(-c4ccc(F)cc4)oc(=O)c23)cc1OC,.,/,.,/,/
NCCCCCc1cnc[nH]1,/,/,/,.,/
CSc1ccc(CCNC(=O)c2cc(C)nc3c2c(C)nn3-c2ccccc2)cc1,/,/,.,/,/
Cc1cc(/C=C(/C#N)c2nc3ccccc3[nH]2)c(C)n1-c1cccc([N+](=O)[O-])c1,.,.,5.4µM,.,.
CNC(=O)COC(=O)c1cccnc1SC,.,.,.,.,.
COc1ccccc1C(=O)/C=C/c1ccc(N2CCCCC2)c([N+](=O)[O-])c1,.,?,6µM,.,?
COc1ccc(-n2ncc3c(NC4CCCC4)ncnc32)cc1,/,/,1.35µM,/,/
CCOC(=O)c1c(C)[nH]c(C)c1S(=O)(=O)NCC(=O)Nc1ccc(C)c(N(C)C)c1,/,/,.,/,/
Cc1ccc(Cl)cc1N1CCN(C(=O)c2c(C)oc3ncnc(N4CCCCC4)c23)CC1,/,/,.,/,/
COc1cccc(C(=O)/C=C/Nc2cc(C)ccc2O)c1,/,.,2.69µM,.,.
CCN(CC)C(=O)c1cc(-c2ccc3c(c2)OCO3)on1,/,4µM,9.5µM,/,3.5µM
Nc1ccccc1C#CC(=O)c1ccccc1,/,.,6.01µM,/,.
COc1cccc(N2C(=O)C(CC(=O)Nc3ccc(F)cc3)N(CCC3=CCCCC3)C2=O)c1 (centres undefined),.,/,.,/,/
Cn1nnnc1SCC(=O)Nc1ccc2c(c1)OCCO2,11µM,2.8µM,13µM,.,1.6µM
Cc1ccc2nc(NC(=O)CN3C(=O)NC4(CCCC4)C3=O)sc2c1,/,.,9.5µM,/,.
Cc1cccc(C(=O)O/N=C2\CCCc3ccccc32)c1,.,?,0.67µM,.,.
COc1ccccc1NC(=O)CN1C(=O)CC(c2ccc(C)c(C)c2)=Nc2ccccc21,/,/,13.5µM,/,/
O=C1CCC(c2ccccc2)=NN1c1nc2ccccc2s1,.[9.22 µM],/,/,.[7.66 µM],/
SMILES,SMN2 splice up,NPC1 promoter act,FLuc modulator,Luc counter,Rab9 prom act
Cc1csc2c(=O)sc(NC(=O)c3ccco3)nc12,/,.,?,/,.
O=c1sc2ccccc2n1CCCOc1ccccc1,?,3.16µM,10.7µM,.,2.51µM
COc1cc(OC)c(NC(=O)CCn2cccn2)cc1Cl,/,/,.,/,/
COC(=O)c1cc2oc3ccccc3c2n1CC(=O)Nc1ccc(N(C)C)cc1,.,/,.,/,/
CCOc1ccc(N2CC(NC(=O)/C=C\c3ccc4c(c3)OCO4)CC2=O)cc1 (centres undefined),/,/,.,/,/
COc1ccc(-n2c(SCC(=O)N3CCC(C)CC3)nc3c([nH]c4ccccc43)c2=O)cc1,/,/,.,/,/
Cc1ccc(NC(=O)/C(C#N)=C(\N)C(Cl)(Cl)Cl)nc1,/,?,2.13µM,.,?
COc1ccccc1CNc1ccc(-c2nc(-c3cccnc3)no2)cc1[N+](=O)[O-],/,/,.,/,/
Cc1cccc(N2CCN(C(=O)CN3C(=O)COc4ccc(S(=O)(=O)N5CCCC5)cc43)CC2)c1C,.,/,.,/,/
CN(C)c1ccc(CNC(=O)c2cc3ccccn3n2)cc1,/,/,.,/,/
Cc1ccc2nc(-c3ccc(NC(=O)CNC4CC4)cc3)sc2c1,2.2µM,0.63µM,2.7µM,.,0.28µM
Cc1cnc(C(=O)Nc2nnc(C)s2)cn1,.,.,.,.,.
CN(C)C1C(=O)C(C(N)=O)=C(O)[C@@]2(O)C(=O)C3=C(O)c4c(O)ccc(Cl)c4[C@@H](O)C3C[C@@H]12 (some centres undefined),.,/,/,.,/
Cc1ccc(S(=O)(=O)NCCc2csc3nc(-c4ccccc4C)nn23)cc1,/,/,.,/,/
O=C(O)c1ccc(N=Cc2c(O)ccc3ccccc23)cc1,/,.,30µM,/,.
